# According to PubChem BioAssay:
# Several values for one entry are separate records, joined by “and”; a condition that tells them apart may be missing. Equal values may be shown once. Activity calls are given as the source filed them. Cut-off read from the data, not from the text of the source, unless noted: active = inhibition above about 80%; inactive = the rest.
# Key:
# [1] = compounds altering viability of human ES cells (AID 493140; call rule not given here;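 note: cells exposed to compounds for four days before counting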); settings: human embryonic stem cell survival screen; stronger effect = higher value
# [2] = viability loss with induced miR-34 in A549 – imaging, A549 dox-inducible miR-34, nuclei and caspase counts, primary screen (AID 1347080;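 active = compounds whose cell count with miR-34 switched on is under 0.7 times the count with it off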); settings: A549 miR-34 inducible, Hoechst nuclei count, 48 h
# [3] = MELAS cybrid and Rieske KO viability enhancers – cell-based, MELAS cybrids, Rieske KO mouse fibroblasts, CellTiter-Glo, primary screen (AID 1508586;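 active = mean z-score across replicates of 1.96 or higher in either the MELAS or the Rieske mutant cell line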;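 note: z relative to plate mean and SD of compound and empty wells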); settings: low glucose
# [4] = growth inhibition, single agent or in combination, cell-based, chromothripsis tumors, cisplatin or BGB combos (AID 1671449); settings: LFS_MB_P medulloblastoma cells;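 note: cells exposed for 96 hours; 0% = vehicle DMSO and 100% = killing by high DMSO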
# [5] = growth inhibition, single agent and combos, cell-based, chromothripsis tumors, cisplatin or BGB combos (AID 1671450); settings: HDN33 neuroblastoma cells, stronger effect = higher value;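 note: cells exposed to compound for four days; 0% = vehicle DMSO and 100% = cell killing by high DMSO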
# [6] = growth inhibition, single agents and combos, ICB984, cell-based, cisplatin or BGB combos, synergistic combos for chromothripsis tumors (AID 1671451; call rule not given here;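 note: cells exposed for 96 hours before readout; 0% = vehicle DMSO and 100% = killing by high DMSO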); settings: ICB984 medulloblastoma cells, drug combinations, stronger effect = higher value
# [7] = growth inhibition, single agents and combos, LFS_MB_1R, cell-based, cisplatin or BGB combos, synergistic combos for chromothripsis tumors (AID 1671452); settings: LFS_MB_1R medulloblastoma cells, stronger effect = higher value;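 note: cells exposed for 96 hours before readout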
# [8] = growth inhibition, single agents and combos, HTB85, cell-based, BGB or cisplatin IC20 combos, synergistic combos for chromothripsis tumors (AID 1671453); settings: HTB85 osteosarcoma cells, drug combinations, stronger effect = higher value;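 note: cells exposed for 96 hours before readout; 0% = vehicle DMSO and 100% = high DMSO killing control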
# [9] = growth inhibition, single agents and combos, CRL2098, cell-based, BGB or cisplatin IC20 combos, synergistic combos for chromothripsis tumors (AID 1671454); settings: CRL2098 osteosarcoma cells, drug combinations, stronger effect = higher value;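 note: cells exposed for 96 h before readout; 0% = vehicle DMSO and 100% = killing by high DMSO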
# [10] = growth inhibition, single agents and combos, HD-MB03, cell-based, BGB or cisplatin IC20 combos, synergistic combos for chromothripsis tumors (AID 1671455; in the data active = inhibition above about 83%;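 note: 0% = vehicle DMSO and 100% = high DMSO as cytotoxic control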); settings: HD-MB03 medulloblastoma cells, stronger effect = higher value
# [11] = growth inhibition, single agents and combos, UWB1.289, cell-based, BGB or cisplatin combos, synergistic combos for chromothripsis tumors (AID 1671456); settings: UWB1.289 ovarian carcinoma cells, stronger effect = higher value;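 note: cells exposed to compound for four days; 0% = vehicle DMSO and 100% = killing by high DMSO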
# [12] = growth inhibition, single agents and combos, LFS_MB_2R, cell-based, cisplatin combos, synergistic combos for chromothripsis tumors (AID 1671457); settings: LFS_MB_2R medulloblastoma cells, stronger effect = higher value;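 note: cells exposed to compound for four days before readout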
# [13] = growth inhibition, MDA-MB-436, cell-based, BGB or cisplatin combos, synergistic combos for chromothripsis tumors (AID 1671458; call rule not given here;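 note: cells exposed for 96 hours; 0% = vehicle DMSO and 100% = killing by high DMSO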); settings: MDA-MB-436 breast carcinoma growth inhibition, drug combinations, stronger effect = higher value
# [14] = UWB1.289_BRCA1 ovarian cancer growth, cell-based, BGB or cisplatin combinations (AID 1671459); settings: UWB1.289 BRCA1 ovarian carcinoma, drug combinations, stronger effect = higher value
# [15] = drug combination toxicity in non-malignant astrocytes – cell-based, BGB or cisplatin IC20 combos, cytotoxicity control for chromothriptic childhood tumor combination screen (AID 1671460); settings: Human astrocytes, viability inhibition, drug combinations, at 0.5 µM, stronger effect = higher value;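 note: cells exposed to compounds for 96 hours before viability readout; 0% = vehicle and 100% = killing control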
# [16] = BT084 cell growth, single and combined drugs, ICGC_MB145, cisplatin and BGB IC40 combos (AID 1671461); settings: BT084 medulloblastoma cells, drug combinations, stronger effect = higher value;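 note: cells exposed to drugs for 96 hours; 0% = vehicle DMSO and 100% = high DMSO full killing control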
# [17] = RCMB18 cell growth, single agent and combined, cisplatin and BGB IC40 combos (AID 1671462); settings: RCMB18 medulloblastoma cells, stronger effect = higher value;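 note: cells exposed to compound for four days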
# [18] = CRL1545 cell growth, single agent and combined, cisplatin and BGB IC20 combos (AID 1671464); settings: CRL1545 osteosarcoma cells, stronger effect = higher value;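 note: cells exposed to compound for 96 hours before readout; 0% = vehicle DMSO and 100% = high DMSO killing control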
# [19] = P. berghei load reduction in hepatocytes – cell-based, HepG2, luciferase luminescence, HepG2 viability, primary screen (AID 624349; in the data active = parasite load remaining mostly below about 12%, no sharp cut-off; inactive = mostly above about 10%;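 note: 100% = mean of DMSO negative control wells on the same plate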); settings: P. berghei liver stage in HepG2, luciferase luminescence, concentration not given here; parasite load remaining: stronger effect = lower value; viability: measured here: HepG2 viability without parasites
# [20] = stronger effect = lower value, cell number ratio, induced over uninduced
# [21] = measured here: relative caspase fold change +Dox/-Dox
# [22] = measured here: total cells with miR-34 induction, stronger effect = lower value
# [23] = measured here: total cells without miR-34 induction
# [24] = MELAS cybrid survival, CellTiter-Glo 48 h, stronger effect = higher value
# [25] = Rieske KO mouse fibroblast survival, CellTiter-Glo 72 h
# [26] = measured here: combination with BGB IC40, at 0.05 µM
# [27] = measured here: with BGB IC20 combination, at 0.5 µM
# [28] = measured here: with cisplatin IC20 combination, at 0.5 µM
# [29] = measured here: combination with cisplatin, at 0.5 µM
# [30] = measured here: combination with cisplatin, at 5 µM
structure (smiles),measurement,setting,value
Cc1cn(C2CC(N=[N+]=[N-])C(CO)O2)c(=O)[nH]c1=O (centres undefined),survival,[1],10.2 (inactive)
same,fold change,[2]; [20],0.983 (inactive)
same,fold change,[2]; [21],1.14
same,cell count,[2]; [22],8190
same,cell count,[2]; [23],8330
same,z-score,[3]; [24],-0.326 (inactive)
same,z-score,[3]; [25],-0.454
same,inhibition,"[4]; at 0.5 µM, stronger effect = higher value",-14.1% (inactive) and -29.8% (inactive)
same,inhibition,"[4]; measured here: combination with BGB IC20, at 0.005 µM",-13.1% and -7.61%
same,inhibition,"[4]; measured here: combination with BGB IC40, at 0.005 µM",-10.5% and -37.1%
same,inhibition,[4]; [26],-24.2% and -22.6%
same,inhibition,"[4]; measured here: combination with cisplatin, at 0.5 µM, stronger effect = higher value",-21.8% and -53%
same,inhibition,"[4]; measured here: combination with cisplatin, at 5 µM, stronger effect = higher value",-32.8% and -21.5%
same,inhibition,"[5]; BGB combo, at 5 µM",-43.8% and -18.1%
same,inhibition,[5]; at 0.5 µM,-49.6% (inactive) and 10.8% (inactive)
same,inhibition,"[5]; cisplatin combo, at 5 µM",-26% and 16.6%
same,inhibition,[5]; [27],-50.2% and 15%
same,inhibition,[5]; [28],-46.8% and 4.29%
same,inhibition,"[5]; single agent, at 5 µM",-44.8% and -1.12%
same,inhibition,"[6]; BGB IC20 combo, at 0.005 µM",-34.8% and -14.5%
same,inhibition,"[6]; BGB IC40 combo, at 0.005 µM",-37.8% and -34.3%
same,inhibition,"[6]; BGB IC40 combo, at 0.05 µM",-19.4% and -8.93%
same,inhibition,[6]; at 0.5 µM,-42.3% (inactive) and -13.3% (inactive)
same,inhibition,"[6]; cisplatin combo, at 0.05 µM",-22.8% and -13.2%
same,inhibition,"[6]; cisplatin combo, at 0.5 µM",-48.8% and -6.3%
same,inhibition,"[6]; cisplatin combo, at 5 µM",-19.3% and -19.8%
same,inhibition,"[6]; measured here: 5 uM single agent, at 5 µM",-29% and -10.5%
same,inhibition,[7]; at 0.5 µM,-35.4% (inactive) and -15.1% (inactive)
same,inhibition,[7]; [26],-33.7% and -15%
same,inhibition,[7]; [29],-50% and -12.6%
same,inhibition,[7]; [30],-73.7% and 10.3%
same,inhibition,[8]; at 0.5 µM,-30.9% (inactive) and 5.14% (inactive)
same,inhibition,"[8]; measured here: with BGB IC20, at 0.5 µM",-44.2% and -2.77%
same,inhibition,"[8]; measured here: with BGB IC20, at 5 µM",-49% and -21.3%
same,inhibition,"[8]; measured here: with cisplatin IC20, at 0.5 µM",-19.6% and 10.7%
same,inhibition,"[8]; measured here: with cisplatin IC20, at 5 µM",-35.3% and 18.4%
same,inhibition,"[8]; single agent, at 5 µM",-30.3% and -3.23%
same,inhibition,[9]; at 0.5 µM,-75.6% (inactive) and -23.9% (inactive)
same,inhibition,"[9]; measured here: combination with BGB at IC20, at 0.5 µM",-42.6% and -11.7%
same,inhibition,"[9]; measured here: combination with cisplatin at IC20, at 0.5 µM",-96.9% and -12%
same,inhibition,[10]; at 0.5 µM,-21.5% (inactive) and -4.43% (inactive)
same,inhibition,"[10]; measured here: combo with BGB at IC20, at 0.5 µM",-16.2% and -1.6%
same,inhibition,"[10]; measured here: combo with cisplatin at IC20, at 0.5 µM",-27.8% and -2.64%
same,inhibition,[11]; at 0.5 µM,-6.97% (inactive) and -2.38% (inactive)
same,inhibition,"[11]; measured here: inhibition with BGB combination, at 0.05 µM",-33.2% and -11.1%
same,inhibition,"[11]; measured here: inhibition with cisplatin combination, at 0.05 µM",-13% and -8.1%
same,inhibition,[12]; at 0.5 µM,3.25% (inactive) and -11.1% (inactive)
same,inhibition,[12]; [29],-9.8% and -20.4%
same,inhibition,[12]; [30],-113% and -20.1%
same,inhibition,[13]; at 0.5 µM,-19.9% (inactive) and -9.1% (inactive)
same,inhibition,"[13]; measured here: BGB combination, at 0.5 µM",-17.7% and -10.4%
same,inhibition,"[13]; measured here: BGB combination, at 5 µM",-13.1% and -23.1%
same,inhibition,"[13]; measured here: cisplatin combination, at 0.5 µM",-42.5% and -8.26%
same,inhibition,"[13]; measured here: cisplatin combination, at 5 µM",-32% and 1.63%
same,inhibition,"[14]; BGB combination, concentration series, at 5 µM",-27.1% and 1.57%
same,inhibition,[14]; at 0.5 µM,-15.8% (inactive) and 1.59% (inactive)
same,inhibition,"[14]; cisplatin combination, concentration series, at 5 µM",-5.2% and 7.24%
same,inhibition,[15],1.65% (inactive) and 1.35% (inactive)
same,inhibition,[15]; measured here: combo with BGB IC20,10% and -0.346%
same,inhibition,[15]; measured here: combo with cisplatin IC20,-32% and 7.19%
same,inhibition,[16]; at 0.5 µM,-31.2% (inactive) and -18.3% (inactive)
same,inhibition,"[16]; cisplatin combination, at 0.5 µM",-20.4% and -7.03%
same,inhibition,"[16]; cisplatin combination, at 5 µM",-13.7% and 8.51%
same,inhibition,"[16]; measured here: BGB IC40 combination 0.05 uM, at 0.05 µM",-13.5% and -22.4%
same,inhibition,"[16]; single agent, at 5 µM",-33.2% and -6.84%
same,inhibition,[17]; at 0.5 µM,-27.2% (inactive) and -6.41% (inactive)
same,inhibition,"[17]; cisplatin combo, at 5 µM",-15.6% and -7.21%
same,inhibition,"[17]; measured here: BGB IC40 combination, at 0.05 µM",-27% and -25%
same,inhibition,[17]; [29],-39.9% and -10.1%
same,inhibition,"[17]; single agent, at 5 µM",-41.5% and -29.4%
same,inhibition,[18]; at 0.5 µM,-61.3% (inactive) and 13.1% (inactive)
same,inhibition,[18]; [27],-40.5% and 10%
same,inhibition,[18]; [28],-75.6% and 14.6%
same,inhibition,"[18]; single agent, at 0.05 µM",-59.4% and 9.83%
same,inhibition,"[18]; single agent, at 5 µM",-40.3% and 11.6%
OCCN1CCN(CC/C=C2/c3ccccc3Sc3ccc(Cl)cc32)CC1,survival,[1],0.583 (inactive)
same,parasite load remaining,[19],65.1% (inactive)
same,viability,[19],62.7%
same,fold change,[2]; [20],0.885 (inactive)
same,fold change,[2]; [21],0.539
same,cell count,[2]; [22],7300
same,cell count,[2]; [23],8250
same,z-score,[3]; [24],0.382 (inactive)
same,z-score,[3]; [25],-0.231
